Measurements reported in PubChem BioAssay AID1159580 (chemical genetic matrix, 2015).
Several values for one entry are separate records, joined by “and”; a condition that tells them apart may be missing. Equal values may be shown once. About 2,000 (36%) of roughly 5,500 compounds were called active. Not shown: some 18% with an inconclusive outcome. Rule as the data show it: active = normalized growth mostly below about 0.91 (no sharp cut-off); inconclusive = no clear call, values can overlap the other calls; inactive = mostly above about 0.92. The list shows a part of the results.

Test: chemical genetic growth profiling, strain panel (AID 1159580);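 also: tested at 20 µM; growth read once vehicle control cultures reached saturation at 30 °C; 1 = growth at the plate median or of vehicle wells; lower values mean less growth of the strain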
Settings: S. cerevisiae deletion strains, growth OD

Measured: normalized growth

CCN(CC)CCNC(=O)c1cc(S(C)(=O)=O)ccc1OC
inactive: locus YAL013W, strain DEP1, hits give low values 1 | locus YAL021C, strain ccr4, hits give low values 0.979 | locus YAL026C, strain drs2, hits give low values 0.976 | locus YAL030W, strain snc1, hits give low values 0.955 | locus YAL040C, strain CLN3, hits give low values 1.05 | locus YBL061C, strain skt5, hits give low values 0.967 | locus YBR009C, strain hhf1, hits give low values 0.989 | locus YBR021W, strain FUR4, hits give low values 1.02 | locus YBR023C, strain chs3, hits give low values 0.968 | locus YBR171W, strain sec66, hits give low values 0.955 | locus YBR229C, strain ROT2, hits give low values 1.01 | locus YBR231C, strain swc5, hits give low values 0.974 | locus YBR279W, strain paf1, hits give low values 0.969 | locus YCL011C, strain gbp2, hits give low values 0.945 | locus YCL016C, strain dcc1, hits give low values 0.971 | locus YCL029C, strain bik1, hits give low values 1.01 | locus YCL061C, strain MRC1 (second series), hits give low values 0.991 | locus YCL061C, strain MRC1, hits give low values 0.982 | locus YCL069W, strain vba3, hits give low values 0.984 | locus YCR088W, strain abp1, hits give low values 0.967 | locus YDL005C, strain med2, hits give low values 0.972 | locus YDL035C, strain GPR1, hits give low values 1.02 | locus YDL040C, strain nat1, hits give low values 0.976 | locus YDL074C, strain BRE1, hits give low values 1 | locus YDL101C, strain DUN1, hits give low values 1.01 | locus YDL134C, strain PPH21, hits give low values 1.02 | locus YDL185W, strain tfp1, hits give low values 1.01 | locus YDL192W, strain arf1, hits give low values 1.01 | locus YDR001C, strain nth1, hits give low values 0.953 | locus YDR069C, strain doa4, hits give low values 0.974 | locus YDR101C, strain arx1, hits give low values 0.991 | locus YDR137W, strain rgp1, hits give low values 0.959 | locus YDR150W, strain NUM1, hits give low values 1.01 and 0.998 | locus YDR159W, strain sac3, hits give low values 0.978 | locus YDR162C, strain NBP2, hits give low values 1.02 | locus YDR195W, strain ref2 0.965 | locus YDR297W, strain sur2, hits give low values 0.967 | locus YDR318W, strain mcm21, hits give low values 1.02 | locus YDR334W, strain swr1, hits give low values 0.937 | locus YDR335W, strain msn5, hits give low values 0.966 | locus YDR363W, strain ESC2, hits give low values 0.973 | locus YDR388W, hits give low values 1.02 | locus YDR392W, strain spt3, hits give low values 0.902 | locus YDR502C, strain sam2, hits give low values 1.01 | locus YEL003W, strain gim4, hits give low values 0.979 | locus YEL037C, strain rad23, hits give low values 0.971 | locus YEL061C, strain CIN8 (second series), hits give low values 0.964 | locus YEL061C, strain CIN8, hits give low values 1.01 | locus YER002W, strain NOP16, hits give low values 1.01 | locus YER015W, strain faa2, hits give low values 0.976 | locus YER016W, strain bim1, hits give low values 0.988 | locus YER110C, hits give low values 1.01 | locus YER111C, strain swi4, hits give low values 0.966 | locus YER155C, strain BEM2 (second series), hits give low values 0.978 | locus YER155C, strain BEM2, hits give low values 1.01 | locus YER167W, strain BCK2, hits give low values 1.02 | locus YFR010W, strain ubp6, hits give low values 0.953 | locus YGL078C, strain dbp3, hits give low values 1.01 | locus YGL086W, strain mad1, hits give low values 1 | locus YGL167C, strain pmr1, hits give low values 0.97 | locus YGL173C, strain kem1, hits give low values 0.965 | locus YGL227W, strain vid30, hits give low values 0.97 | locus YGL240W, strain doc1, hits give low values 0.972 | locus YGL248W, strain PDE1, hits give low values 1 | locus YGL253W, strain hxk2, hits give low values 0.987 | locus YGR078C, strain PAC10, hits give low values 0.998 | locus YGR135W, strain pre9, hits give low values 1.03 | locus YGR229C, strain SMI1, hits give low values 0.96 | locus YGR252W, strain gcn5, hits give low values 0.996 | locus YHR013C, strain ard1, hits give low values 0.95 | locus YHR027C, strain rpn1, hits give low values 0.952 | locus YHR030C, strain SLT2, hits give low values 1.01 and 0.98 | locus YHR079C, strain IRE1 (second series), hits give low values 1.01 | locus YHR079C, strain IRE1, hits give low values 0.998 | locus YHR094C, strain hxt1, hits give low values 1.01 | locus YHR129C, strain ARP1, hits give low values 1.01 | locus YHR142W, strain chs7, hits give low values 0.928 | locus YHR200W, strain rpn10, hits give low values 1.01 | locus YIL066C, strain RNR3, hits give low values 1.02 | locus YIL073C, strain SPO22, hits give low values 1.1 | locus YIL125W, strain kgd1, hits give low values 1.02 | locus YIR030C, strain dcg1, hits give low values 1.01 | locus YJL092W, strain hpr5, hits give low values 0.979 | locus YJL095W, strain BCK1 (second series), hits give low values 0.972 | locus YJL095W, strain BCK1, hits give low values 0.997 and 0.978 | locus YJL115W, strain asf1, hits give low values 0.954 | locus YJL129C, strain trk1, hits give low values 0.986 | locus YJL134W, strain LCB3, hits give low values 1.01 | locus YJL154C, strain vps35, hits give low values 0.95 | locus YJL164C, strain tpk1, hits give low values 0.981 | locus YJL166W, strain qcr8, hits give low values 0.931 | locus YJL168C, strain set2, hits give low values 1.01 | locus YJL187C, strain SWE1 (second series), hits give low values 0.999 | locus YJL187C, strain SWE1, hits give low values 0.974 | locus YJR043C, strain POL32, hits give low values 1.01
